MCL1 BIM primary – MCL1-BIM-BH3 interaction inhibition (human). Q07820. GST-MCL1 / FITC-Bim-BH3 fluorescence polarization. inhibition, % at 10.9 µM. 0.68% of 320,000 active;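 active = inhibition above the mean inhibition of all tested compounds plus 3 SD, set per campaign, cut at about 40% in these data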;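 also: 0% = DMSO wells and 100% = unlabeled Bim-BH3 peptide control; higher means more loss of mP so more displacement of Bim peptide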
Bcl-xL primary – inhibitors of human Bcl-xL. GST-Bcl-xL / FITC-Bim BH3 peptide fluorescence polarization. inhibition, % at 10.9 µM. 0.7% of 320,000 active. AID 2129. Q07817;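 active = inhibition above the mean of all tested compounds plus 3 SD, cutoff set per campaign, cut at about 30% in these data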;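 also: 0% = DMSO wells and 100% = unlabeled Bim-BH3 peptide competitor; inhibitors lower millipolarization by displacing the labeled peptide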
MEX-5 binding – C. elegans MEX-5 TCR-2 RNA binding activity. activity score (negative = inhibition of binding), % at 10 µM. MEX-5/FITC-TCR2 RNA binding, fluorescence polarization; hits give low values. Q9XUB2. 0.38% of 300,000 active. AID 1832;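 active = inhibition past about -25% in most replicates, and total fluorescence under double the plate's negative control median, limit read from the data; inconclusive = replicates evenly split on the limit, or fluorescence at least double controls; inactive = too little inhibition in most replicates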;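 also: 0% = DMSO and -100% = 5 µM competing unlabeled TCR2 RNA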
GLD-1 RNA inh – GLD-1-TGE RNA interaction inhibition (C. elegans). 0.44% of 320,000 active. inhibition, % at 5.96 µM. AID 2280. purified GLD-1 + fluorescein TGE RNA, fluorescence polarization;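 active = percent inhibition above a per-plate cutoff, the plate mean of test compounds plus 3 SD, cut at about 30% in these data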;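 also: 0% = DMSO wells with GLD-1 and probe and 100% = wells lacking GLD-1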
Target sequence (Q17339 whole entry, looked up): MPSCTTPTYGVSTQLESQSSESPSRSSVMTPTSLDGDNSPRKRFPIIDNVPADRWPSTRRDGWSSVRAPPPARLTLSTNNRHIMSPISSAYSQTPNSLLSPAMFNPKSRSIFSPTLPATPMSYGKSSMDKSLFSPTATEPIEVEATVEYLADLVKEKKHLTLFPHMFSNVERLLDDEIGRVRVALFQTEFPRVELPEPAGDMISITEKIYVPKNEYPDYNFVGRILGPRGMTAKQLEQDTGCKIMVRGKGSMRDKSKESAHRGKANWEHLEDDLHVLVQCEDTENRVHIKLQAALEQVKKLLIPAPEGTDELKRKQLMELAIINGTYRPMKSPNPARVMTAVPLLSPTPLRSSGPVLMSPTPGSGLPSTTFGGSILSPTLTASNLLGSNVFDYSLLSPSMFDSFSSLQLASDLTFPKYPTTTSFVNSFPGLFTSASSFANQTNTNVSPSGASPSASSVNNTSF
E coli Lon inh – E. coli protease La inhibition; P0A9M0; purified E. coli Lon protease, fluorescence polarization; inhibition, % at 7.94 µM; 0.42% of 360,000 active; in the data active = inhibition above about 13%, passing the limit was not always enough;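 also: 0% = enzyme with probe and DMSO and 100% = no enzyme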
* marks the source's active call; other numbers are inactive results; ? = inconclusive; . = not tested or not shown. Compounds with a hit are over-represented: about 1.4% of the library has one in this group of screens.

SMILES	MCL1 BIM primary	Bcl-xL primary	MEX-5 binding	GLD-1 RNA inh	E coli Lon inh
COc1ccc(CNC(=O)COc2ccc(Br)c(C)c2)cc1	11	6	-2	1	-12
CCOC(=O)c1sc(NC(=O)CSc2nccn2C)nc1C	-1	2	1	-1	-1
N#CC1(NC(=O)COC(=O)/C=C/c2ccc3ccccc3n2)CCCCC1	-13	32*	0	0	-6
CC1(C)CC(=O)C=C(NNC(=O)c2ccccc2O)C1	17	16	-3	53*	-5
Cc1ccc(S(=O)(=O)C(C#N)c2nc3ccccc3nc2N2CC(C)OC(C)C2)cc1C (configuration not stated)	9	11	-59*	6	-12
CN1CCCc2cc(C=O)ccc21	30	31*	-6	4	0
O=C(Nc1cccc(C(=O)N2CCCCC2)c1)c1ccccc1	.	.	.	.	10
Cc1cc(C)n(Cc2ccc(C(=O)N/N=C/c3ccc(-c4ccc([N+](=O)[O-])cc4)o3)o2)n1	43*	50*	-3	-4	-19
CCN1CCN(Cc2ccc(NC(=O)c3ccc(C)c(NC(=O)c4ccno4)c3)cc2C(F)(F)F)CC1	3	4	3	-3	4
CCOC(=O)c1c(NC(=O)CC2Nc3ccccc3NC2=O)sc(C)c1C (configuration not stated)	-10	1	-35*	-6	-2
Cc1cc(C(=O)N/N=C/c2ccc(-c3ccc([N+](=O)[O-])cc3C)o2)n[nH]1	12	12	-16	-7	13
O=C(O)c1cc(O)c2c(c1)[C@H]([C@H]1c3cc(C(=O)O)cc(O)c3C(=O)c3c(O[C@@H]4O[C@H](CO)[C@@H](O)[C@H](O)[C@H]4O)cccc31)c1cccc(OC3O[C@H](CO)[C@@H](O)[C@H](O)[C@H]3O)c1C2=O (some centres not stated)	110*	94*	-98*	29	3
O=C(CN1C(=O)COc2ccccc21)NCCN1CCOCC1	-7	3	0	5	-2
COC(=O)CCC(=O)OC1(C)C(=O)C2=CN(CC3CC3)C(c3ccc(OC)cc3)=CC2=C(Br)C1=O (configuration not stated)	35	33*	-18	21	9
O=C(NCCc1ccc(Cl)cc1)C1CCC(=O)N(C2CCCCCC2)C1 (configuration not stated)	2	135*	-2	1	-6
CC(=O)Nc1ccc(NC(=O)C(C)OC(=O)C2CCCC2)cc1 (configuration not stated)	-11	-19	0	-5	-1
COc1ccc2c(c1)c(=O)c(C(=O)c1ccc(C)cc1)cn2CC(=O)Nc1ccc(F)cc1	10	6	1	10	-7
Nc1ccc(C(=O)Nc2cccc(N)c2)cc1	.	.	0	.	-3
Cc1cccc(N2CCN(C(=O)Cc3cn(C)c4ccccc34)CC2)c1C	44*	48*	0	18	0
O=C(OCc1ccc(C(=O)c2ccccc2)cc1)c1cccc(-c2nnc(-c3ccccc3)o2)c1	-3	0	.	-1	16*
CCCOc1ccc(S(=O)(=O)N2CCCC2)cc1[N+](=O)[O-]	-5	-2	1	0	-12
COc1ccccc1CNC(=O)C(NS(=O)(=O)c1ccc2c(c1)OCCO2)C(C)C (configuration not stated)	-6	2	-1	8	-3
O=C1OC(/C(=C\Nc2cc(Cl)ccc2O)[N+](=O)[O-])c2ccccc21 (configuration not stated)	-4	1	-26*	9	-2
NC(=O)C1(N2CCCCC2)CCN(Cc2nc(-c3cccs3)no2)CC1	-12	1	-35*	1	1
COc1ccc(/C=c2\sc3nc(=O)c(C)nn3c2=O)c(OC)c1	-22	-14	-40*	-5	-3
SMILES	MCL1 BIM primary	Bcl-xL primary	MEX-5 binding	GLD-1 RNA inh	E coli Lon inh
CNS(=O)(=O)c1cc2c3c(cccc3c1)C(=O)NC2=O	21	32*	1	2	-4
O=C(O)C1OC(Oc2cc3oc(-c4ccccc4)cc(=O)c3c(O)c2O)C(O)C(O)C1O (configuration not stated)	13	10	-60*	12	9
CN(C)CCCNC(CC(=O)Nc1cccc([N+](=O)[O-])c1)C(=O)O (configuration not stated)	8	3	1	-7	2
CC(=O)Nc1ccc(-c2ccnc3c2CC(C)(C(=O)NCc2ccc(F)c(F)c2)O3)cc1 (configuration not stated)	.	.	.	.	0
C[C@@H]1O[C@@H](OC2C(O)C(OCCc3ccc(O)c(O)c3)OC(CO)C2OC(=O)/C=C/c2ccc(O)c(O)c2)[C@H](O)[C@H](O)[C@H]1O (some centres not stated)	39	17	-46*	8	.
COc1ccc(-c2c3c(=O)n(C)c(=O)n(C)c3cn2Cc2cccnc2)cc1	6	6	-1	2	10
Cc1ccc(C(=O)n2c(-c3ccccc3)cnc2SCC(=O)Nc2ccc(C)cc2C)cc1	4	1	2	-5	-3
O=C(CN1C(=O)c2ccccc2S1(=O)=O)Nc1ncc(Cl)cc1Cl	.	.	.	57*	10
CN1/C(=C/C=C(/C#N)C(N)=O)C(C)(C)c2ccccc21	-47	-24	9	-44	-66
Cc1ccc(/C=C2/Sc3ccc(C(=O)N4CCN(c5ccccn5)CC4)cc3NC2=O)cc1	-12	-6	-61*	-5	-37
O=C1CCCC(O)=C1N=Nc1ccc2c(c1)OCO2	-8	-6	7	-10	-22
O=C(NC1CC1)C1CCN(C(=O)c2ccccc2Cl)CC1	3	1	0	-2	-2
CCc1c(C)sc(NC(=O)OC)c1C(N)=O	3	-2	-3	4	-15
COCCN1CCC(CNCc2c(C(=O)N3CCCCC3)nc3c(C)cccn23)C1 (configuration not stated)	18	24	-49*	17	8
Cc1ccccc1OCC(=O)OCC(=O)Nc1ccc(Cl)cn1	16	10	.	4	-4
CN(C)CCNc1ncnc2c1ncn2[C@H]1CN(Cc2ccc(F)cc2)C[C@@H](CO)O1	.	.	.	.	-15
CN(C)S(=O)(=O)c1cccc(NC(=S)N/N=C/c2ccc(O)c(O)c2O)c1	.	.	-48*	.	15
CN(C(=O)c1ccccc1C(=O)OCC(=O)c1ccccc1)c1ccccc1	-4	6	.	-1	12
O=C(O)CCCN1C(=O)/C(=C\c2ccco2)SC1=S	.	.	-12	.	-4
Cc1cc(O)c(C(C)C)cc1N=C1CSC(=O)N1	39	40*	?	30	2
O=C(c1ccccc1)[C@@H]1[C@@H](C(=O)c2ccc(F)cc2)[C@@]2(C(=O)Nc3ccccc32)[C@H]2c3ccccc3C=CN12	28	33*	1	25	-9
NS(=O)(=O)c1ccc(NC(=O)COC(=O)c2cn(-c3ccccc3)nc2-c2ccc(F)cc2)cc1	-5	2	-30*	9	-1
CCc1ccc(N2CN(Cc3ccco3)CNC2=S)cc1	10	5	.	6	2
Cc1ncc(CO)c(/C=N/NC(=O)c2cc(Br)ccc2O)c1O	20	5	-82*	0	-4
NC(=O)C1=C[C@H](c2coc3ccccc3c2=O)C[C@H](OCCCCO)O1	5	0	-2	6	-3

From PubChem BioAssay
